Test results as given in PubChem BioAssay AID1963322 (National Center for Advancing Translational Sciences (NCATS), 2024).
Records with an inconclusive call do not appear. Values without a mark were called inactive. The source made the active and inactive calls. The call rests on the fitted dose curve.

Each molecule was assayed against cAMP-dependent protein kinase catalytic subunit alpha (Homo sapiens) (UniProt P17612) (assay: Protein Kinase A (PKA-HiBiT) SDR gain of signal screen). Conditions: PKA-HiBiT structural dynamics response (SDR), luminescence gain of signal; series mostly up to 32.9 µM; activity change, positive = signal gain: at the top concentration.
How it was run: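 PKA-N-HiBiT enzyme at 10 nM final was preincubated with compounds for 30 min at room temperature, protected from light. Nano-Glo HiBiT reagent was then added for 10 min, and luminescence was read by CCD imager. H-89 served as positive control.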

Structure (SMILES) | activity change, positive = signal gain | Potency
Nc1nc(NCCNc2ncc(-n3ccnc3)c(-c3ccc(Cl)cc3Cl)n2)ccc1[N+](=O)[O-] | -35.6% | 
CN1CCN(C2CCC(n3cc(-c4ccc(Oc5ccccc5)cc4)c4c(N)ncnc43)CC2)CC1 (centres undefined) | -10.5% | 
Cc1cn(-c2cccc(NC(=O)c3ccc(C)c(Nc4nccc(-c5cccnc5)n4)c3)c2)cn1 | -0.576% | 
CSc1cccc(Nc2ncc3cc(-c4c(Cl)cccc4Cl)c(=O)n(C)c3n2)c1 | -1.1% | 
CN1CCN(CCCNc2ncc(Cl)c(-c3cc4c(C(=O)NC5CC5)cccc4s3)n2)CC1 | -4.3% | 
c1ccc2c(-c3cnn4cc(-c5ccc(N6CCNCC6)cc5)cnc34)ccnc2c1 | 6.14% [at 3.64 µM] | 
NC(=O)c1cccc(-c2cc(Nc3ccc(OC(F)(F)F)cc3)ncn2)c1 | 4.05% | 
COC(=O)Nc1ccc(-c2nc(N3CCOCC3)c3cnn(C4CCN(C(=O)OC)CC4)c3n2)cc1 | 6.1% | 
CCN1CCN(Cc2ccc(NC(=O)c3ccc(C)c(NC(=O)c4cncc(-c5cccs5)c4)c3)cc2C(F)(F)F)CC1 | 16.5% | 
c1ccc(-c2oc3ncnc(NC[C@@H]4CCCO4)c3c2-c2ccccc2)cc1 | 5.8% | 
Cc1ccc(C(=O)Nc2ccc(Oc3cc4cnn(C)c4cc3-c3cn[nH]c3)c(F)c2)c(=O)n1-c1ccc(F)cc1 | 8.3% | 
Cn1ncc(NC(=O)c2nc(-c3c(F)cccc3F)sc2N)c1N1CC[C@@H](N)[C@H](F)CC1 |  | 0.7 µM (active)
Cc1cc(O)c2c(c1)C(=O)c1cc(O)cc(O)c1C2=O | -17% | 
Nc1nc(Nc2ccc(S(N)(=O)=O)cc2)n(C(=S)Nc2c(F)cccc2F)n1 |  | 11.1 µM (active)
